aSyn UTR inh: MLPCN primary screen, SNCA 5' untranslated region; actives 0.82% (n = 300,000); AID 1813, 2009; alpha-synuclein 5'UTR reporter, inhibitor activity; inhibition, % (tested at 7.5 µM); in the data active = inhibition above about 60%;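 note: H4 neuroglioblastoma cells stably carrying SNCA 5'UTR luciferase fusion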
Ba/F3 V617F tox: reduced viability of JAK2V617F-dependent Ba/F3 cells, primary screen, JAK2V617F inhibitor project, cell-based, Ba/F3 EpoR-JAK2V617F, luminescence; ATP luminescence; inhibition, % at 5.6 µM; actives 1.1% (n = 220,000); AID 1446, 2008;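 active = inhibition above the campaign mean plus 3 SD over all tested compounds, cut at about 24% in these data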;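 note: cytokine-independent growth of Ba/F3 cells driven by EpoR plus mutant JAK2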
KLF5 inh: KLF5 expression inhibitors, primary screen, DLD-1 cells, luminescence | actives 0.23% (n = 290,000) | inhibition, % at 5 µM | AID 1700, 2009 | DLD-1 KLF5 promoter-luciferase reporter;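 active = inhibition above a per-plate limit of that plate's mean compound inhibition plus 3 SD, cut at about 60% in these data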;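 note: higher means less KLF5 promoter-driven luciferase light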
BaF3 parental: parental Ba/F3 cell viability inhibition, counter-screen for JAK2V617F inhibitor project, murine pro-B, CellTiter-Glo luminescence | CellTiter-Glo ATP luminescence | inhibition, % at 5.6 µM | actives 1.1% (n = 220,000) | AID 1486, 2009;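 active = inhibition above a per-campaign cutoff, the mean inhibition of all tested compounds plus 3 SD, cut at about 27% in these data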
IEC-6 cytotox: cytotoxicity in IEC-6 intestinal epithelial cells, primary screen, cytotoxicity control for KLF5 inhibitor project, cell-based, luminescence; actives 0.78% (n = 290,000); inhibition, % at 5 µM; IEC-6 cytotoxicity, luminescence viability; in the data active = inhibition above about 22%
APP transl inh: inhibitors of APP translation via 5'UTR reporter, primary screen, APP 5'UTR luciferase, SH-SY5Y cells | AID 1285, 2008 | SH-SY5Y APP 5'UTR-luciferase reporter, luminescence | actives 0.82% (n = 190,000) | inhibition, % at 2 µM;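 active = inhibition above a set limit, derived from the sample mean plus 3 SD, cut at about 45% in these data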
A number is an active result; – = inactive; · = not tested or not shown. The list is not random: actives were taken first. Their share in the collection is about 2.1%.

SMILES	aSyn UTR inh	Ba/F3 V617F tox	KLF5 inh	BaF3 parental	IEC-6 cytotox	APP transl inh
CCOc1ccc(CNc2nnnn2C)cc1	–	·	–	·	–	·
COc1ccc(NC(=O)CN(C)C(=O)Cc2n[nH]c(=O)c3ccccc23)cc1	–	·	·	·	·	·
c1ccc2c(NCCCN3CCOCC3)c3ccccc3nc2c1	·	–	–	–	–	62.9
CC(=O)Nc1sc(NC(=O)c2ccc([N+](=O)[O-])cc2)nc1-c1cccs1	–	–	–	46	–	·
Cc1cc(NC(=S)N(CCCN2CCOCC2)Cc2ccco2)ccc1Cl	–	–	–	–	–	–
CN(C)c1cc[n+](CC(=O)c2ccc(OC(F)F)cc2)cc1	–	40	–	47	–	·
O=C(O)c1ccc(CSc2nnnn2-c2ccc(F)cc2)cc1	–	·	–	·	–	·
Cc1c(CCOC(=O)C23CC4CC(CC(C4)C2)C3)sc[n+]1CC#N	–	–	–	–	–	–
CC(Oc1ccc(Cl)cc1Cl)c1nc(-c2ccc(NC(=O)c3cccnc3)cc2)no1 (stereo unspecified)	91.6	–	–	–	–	–
Cc1cc(C)c2nc3sc(C(=O)N4CCOCC4)c(N)c3cc2c1	88	–	–	–	–	·
O=C(O)CCCC(=O)Nc1ccc(C(=O)NCc2cccnc2)cc1	–	–	–	–	–	–
O=C(CSc1ncnc2sc(-c3ccccc3)cc12)NC1CCS(=O)(=O)C1 (stereo unspecified)	–	–	–	–	–	–
CCC(=O)Nc1ccc(NC(=O)c2ccco2)cc1	–	–	–	–	–	–
Cc1nn(Cc2ccc(Cl)c(Cl)c2)c(C)c1NC(=O)c1cc(-c2ccc3c(c2)OCO3)on1	66	–	–	–	–	52
C=CCN=C1NN=C(c2cc(C)n(CCOC)c2C)CS1	85.8	–	–	–	–	–
CCCCN(CC)CCCNC(=O)c1cc2c(=O)n(CC)c3ccccc3c2s1	–	·	–	·	–	·
CCOCCCNC(=O)c1cc2c(s1)-c1ccccc1SC2	–	·	–	·	–	·
O=C(NNC(=S)NC(=O)c1ccccc1[N+](=O)[O-])c1ccccc1[N+](=O)[O-]	–	–	–	–	–	–
Cc1cc(C)c(NC(=O)CSc2nnc(CNC(=O)c3ccco3)o2)c(C)c1	–	·	–	·	–	·
CCCc1ccc(-c2ccc(F)c(N)c2)nc1	98.8	–	–	–	–	–
CCC(=O)Nc1cccc(-c2ccc(N3CCC(C)CC3)nn2)c1	–	·	–	·	–	·
Cc1nc2sc(-c3ccccc3)cc2c(=O)n1-n1cccc1	–	–	–	–	–	–
COc1ccc(CCCC(=O)NCc2ccccc2)cc1C	–	–	–	–	–	–
COC(=O)c1ccc(CSc2nnc(Nc3ccccc3OC)s2)o1	–	–	–	41	–	–
COc1ccc2nc(NC(=O)CN3CCN(C)CC3)sc2c1	–	–	–	–	–	–
SMILES	aSyn UTR inh	Ba/F3 V617F tox	KLF5 inh	BaF3 parental	IEC-6 cytotox	APP transl inh
COC(=O)c1ccc(COC(=O)CNS(=O)(=O)c2ccc(C)cc2)cc1	–	–	–	–	–	–
Cc1ccc(-c2nn(CC(=O)NCc3cc(-c4nn(C)c(=O)c5ccccc45)ccc3C)c(=O)c3ccccc23)cc1	114	–	–	–	–	–
CC1(C)N=C(N)N=C(N)N1c1ccc(F)cc1F	–	28.8	–	36.1	–	–
CN1c2ccccc2C(C)(C)C12C=Cc1cc(O)ccc1O2 (stereo unspecified)	–	72.4	–	62.9	–	–
CN(C[C@H](Cc1ccccc1)N(C[C@@H](CC1CCCCC1)N(CCc1ccccc1)N=O)N=O)N=O	–	–	–	–	–	–
O=C(Nc1ccc2c(c1)OCCO2)c1ccccn1	88	–	–	–	–	–
CCOC(=O)c1[nH]c(C)c(C(=O)OCC(=O)N2CCc3ccccc32)c1C	–	–	–	–	–	45.8
CCSc1nc(-c2ccccc2)nc(C(Cl)Cl)n1	123	–	–	–	–	47
COc1ccc(-c2oc3cc(O)c(OC)c(O)c3c(=O)c2OC)cc1	–	·	·	·	·	·
CSC1=NSC2=NC(=O)/C(=C\c3ccc(OC(=O)c4ccco4)cc3)C(=N)N12	–	·	–	·	–	·
O=C(Nc1cnc2ccccc2c1)c1cccnc1	–	–	–	–	–	–
O=C(c1ccc2c(c1)C(=O)N(CCCO)C2=O)c1ccc2c(c1)C(=O)N(CCCO)C2=O	·	–	–	–	–	–

Compound activity from PubChem.
